From PubChem BioAssay AID624354 (Sanford-Burnham Center for Chemical Genomics, 2012)
Out of some 360,000 compounds screened, about 3,800 (1.1%) were called active. The list comes from a sample in which actives are over-represented; it also holds similar structures and randomly drawn compounds. Unmarked numbers belong to inactive results.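 How the source made its calls: active means compounds causing at least 50% loss of cell viability in the single-dose screen, relative to plate controls; inactive means the rest.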

Assay: TRAIL-exposed caspase-8 expressing cell killing – NB7+C8 cells, ATPlite luminescence, TRAIL sensitizer project, primary screen (AID 624354)
Settings: at 10 µM, active compounds read high

Row | Structure (SMILES) | inhibition (viability loss, TRAIL sensitization)
1 | CCN(CC)CCN(C)C(c1ccnc2ccccc12)c1nnnn1-c1ccc2c(c1)OCCO2 (stereo not given) | -12.3%
2 | CC1C(C)N(C(=O)CCl)c2ccccc2N1C(=O)CCl (stereo not given) | 88.6% (active)
3 | N#Cc1ccc(CN2CCN(CC(=O)Nc3ccccc3C(=O)NC3CC3)CC2)cc1 | -1.82%
4 | CN(c1ccc2nc3ccccc3c(=O)n2n1)C1CCCCC1 | 91.9% (active)
5 | Cc1ccc(OCCCC(=O)Nc2ccc3c(c2)OCCO3)cc1 | -4.22%
6 | Cc1ccc(/C=N/NC(=O)C2=NNC(c3ccccc3)(c3ccccc3)C2)c(O)c1 | 20.2%
7 | O=C(NNS(=O)(=O)c1ccc([N+](=O)[O-])cc1)C1CCCCC1 | -2.99%
8 | OC[C@@H]1CN(Cc2ccc(Cl)cc2)C[C@H](n2cnc3c(NCc4ccncc4)ncnc32)O1 | 0.808%
9 | CS(=O)(=O)N(CC(=O)N1CCN(c2ccc(F)cc2)CC1)C1CCCCC1 | -11.1%
10 | C=CCCC(=O)N1C[C@H]2CON(C)[C@H]2C[C@H]1c1cccc(Nc2ccccc2)c1 | -0.674%
11 | O=C(NCc1ccccc1)C(c1ccc(F)cc1)N1CCN(C(=O)C2CCCO2)CC1 (stereo not given) | 3.33%
12 | Nc1cc(C(F)(F)F)ccc1N1CCOCC1 | -31.5%
13 | Cn1c(SCC(=O)Nc2ccc(Br)cc2F)nnc1-c1ccco1 | -0.204%
14 | COc1ccc2occ(C(=O)c3ccc(N=C(C)N(C)C)cc3)c2c1 | 10.5%
15 | C[C@@H]1CC2=C(C(=O)OC(C)(C)O2)[C@@H](C2CC2)O1 | -8.67%
16 | Cc1cccc(N2Cc3ccccc3C2=NC(=O)c2ccc(Cl)nc2)c1 | 4.62%
17 | Cc1nc2ccc(N)nc2nc1C | 6.29%
18 | Cc1ccc(-c2cn3cc(C)ccc3n2)cc1 | 87.8% (active)
19 | COc1ccc(CCN2CNc3c(c(=O)n(C)c(=O)n3C)C2)cc1OC | 7.29%
20 | Cc1ccc(-c2nc(-c3cccnc3)sc2CC(=O)Nc2ccc(C)c(Cl)c2)cc1 | 18.7%

Row | Structure (SMILES) | inhibition (viability loss, TRAIL sensitization)
21 | COc1ccc(-c2cc3nc(NCCOc4ccccc4)ccn3n2)cc1 | 2.79%
22 | COC(=O)c1sc(NC(=O)c2ccc(OC)cc2OC)nc1C | 82.4% (active)
23 | CCOC(=O)N1CCN(C(=O)COC(=O)c2cccc(S(C)(=O)=O)c2)CC1 | -12.4%
24 | O=C(Oc1ccc(-c2nc(-c3ccccn3)no2)cc1)c1ccccc1 | 72% (active)
25 | CC(C)CCNC(=O)c1ccc2c(Cl)c3c(nc2c1)CCC3 | 63.8% (active)
26 | Cc1cc([N+](=O)[O-])ccc1NCc1cccc([N+](=O)[O-])c1 | 0.71%
27 | Cc1ccc(SC(=O)COc2ccc(C)c(C)c2)cc1 | 3.37%
28 | CCC(C(=O)Nc1c(C)cccc1C)n1c(-c2cc(C)cs2)nc2ccccc21 (stereo not given) | 9.25%
29 | Cn1c(=O)[nH]c(=O)c2c1[nH]c(=S)n2Cc1ccccc1 | 7.43%
30 | O=C(O)c1c(NC(=O)N2CCCC2)sc2c1CCCC2 | 1.53%
31 | O=S(=O)(Cc1ccccc1)c1nc2ccccc2n1Cc1ccccn1 | -8.41%
32 | FC(F)(F)c1ccc2nnc(-c3c(Cl)cccc3Cl)n2c1 | 24.4%
33 | CCc1nnc(NS(=O)(=O)c2ccc(NC(=O)c3cccc(OC(F)(F)C(F)F)c3)cc2)s1 | -18.2%
34 | CCCn1c(C)cc(C(=O)COC(=O)c2c(C)nn(-c3ccccc3)c2C)c1C | 1.44%
35 | CCc1ccc2oc(-c3ccc(N)cc3)nc2c1 | 74.9% (active)
36 | COc1ccc(COC(=O)c2n[nH]c3ccccc23)cc1F | -10.3%
37 | COc1ccc(S(=O)(=O)N2CCOCC2)cc1NC(=O)CC1CC2CCC1C2 (stereo not given) | -19.8%
38 | CCCc1cc(=O)[nH]c(SCC(=O)N2C(C)CCCC2C)n1 (stereo not given) | -9.5%
39 | Cc1ccc(S(=O)(=O)NCC2CCC(C(=O)N3CCOCC3)CC2)cc1 (stereo not given) | -6.3%
40 | COc1ccccc1C(=O)NCCC(=O)N(C)Cc1cccnc1 | 10.4%

Row | Structure (SMILES) | inhibition (viability loss, TRAIL sensitization)
41 | COc1ccc(N2CCN(C(=O)C3CCN(S(=O)(=O)c4ccc(C)cc4)CC3)CC2)cc1 | -4.63%
42 | CCN(Cc1ccncc1)C(=S)Nc1ccccc1C | -14.3%
43 | CC(C)=CCC/C(C)=C/C(=O)O | -7.95%
44 | Cc1nn(CC(=O)NCCc2ccccc2)c(=O)c2cc3occc3n12 | -1.06%
45 | Cc1cc(C)n2nc(C(=O)OCC(=O)N(C)CC(=O)Nc3ccc(F)cc3)nc2n1 | 2.14%
46 | CC(O)c1nc2c(c(=O)n(C)c(=O)n2C)n1C (stereo not given) | -4.64%
47 | Cc1cccc(NC(=O)c2nc(S(=O)(=O)Cc3ccccc3)ncc2Cl)c1 | 86.5% (active)
48 | Cn1nc(C(C)(C)C)c(NC(=O)c2sccc2Cl)c1C(C)(C)C | 15.6%
49 | CCOC(=O)N1CCN(C(=O)C2CCN(S(C)(=O)=O)CC2)CC1 | 9.65%
50 | COc1ccc(C2=Nc3ccccc3NC(=O)C2N(C(=O)c2cc3ccccc3[nH]2)c2ccccc2)cc1 (stereo not given) | -7.09%
51 | O=[N+]([O-])c1ccc(C=Nc2ccc(Cl)cc2Cl)s1 | 53.8% (active)
52 | NC(c1csc(NC(=O)Nc2cccc(C(F)(F)F)c2)n1)C1CCCCC1 (stereo not given) | 88.8% (active)
53 | CC(C)COc1ccc(C(=O)OCC(=O)NCCC2=CCCCC2)cc1 | -6.49%
54 | CCCCc1nc(NCc2ccccc2)c(C#N)c2c1CCCC2 | 4.11%
55 | Cc1ccc(S(=O)(=O)N(C)C)cc1NC(=O)c1ccc(-n2cncn2)c([N+](=O)[O-])c1 | -6.94%
56 | CCOc1cc(/C=C(/C#N)c2ccc(Cl)cc2)cc(Cl)c1OCC(=O)O | 11.5%
57 | COC(=O)c1sc(NC(=O)COC(=O)C2CCC2)c(C(=O)OC)c1C | -0.357%
58 | CCOC(=O)C1CCCN(C(=O)c2ccc(N(C)C)cc2)CC1 (stereo not given) | -15.3%
59 | COc1ccc(C(C)NC(=S)NC2CCCCC2)cc1OC (stereo not given) | -10.3%
60 | O=C(CC1SC(N2CCOCC2)=NC1=O)Nc1ccccc1F (stereo not given) | 7.68%
